Results as given in ChEMBL document CHEMBL1961873, “Compounds: GSK PKIS; Assays: Nanosyn kinase panel” (2012).
Several values for one entry are separate records, joined by “and”; a condition that tells them apart may be missing. Equal entries are not always repeated.

Assays:
[1] = target: Protein kinase C gamma type (Homo sapiens) (UniProt P05129); settings: at 1 µM;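 also: each value is an averaged percent inhibition of the enzyme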
[2] = target: T1, Protein kinase C iota type (Homo sapiens) (UniProt P41743); settings: at 0.1 µM
T1 sequence (whole entry): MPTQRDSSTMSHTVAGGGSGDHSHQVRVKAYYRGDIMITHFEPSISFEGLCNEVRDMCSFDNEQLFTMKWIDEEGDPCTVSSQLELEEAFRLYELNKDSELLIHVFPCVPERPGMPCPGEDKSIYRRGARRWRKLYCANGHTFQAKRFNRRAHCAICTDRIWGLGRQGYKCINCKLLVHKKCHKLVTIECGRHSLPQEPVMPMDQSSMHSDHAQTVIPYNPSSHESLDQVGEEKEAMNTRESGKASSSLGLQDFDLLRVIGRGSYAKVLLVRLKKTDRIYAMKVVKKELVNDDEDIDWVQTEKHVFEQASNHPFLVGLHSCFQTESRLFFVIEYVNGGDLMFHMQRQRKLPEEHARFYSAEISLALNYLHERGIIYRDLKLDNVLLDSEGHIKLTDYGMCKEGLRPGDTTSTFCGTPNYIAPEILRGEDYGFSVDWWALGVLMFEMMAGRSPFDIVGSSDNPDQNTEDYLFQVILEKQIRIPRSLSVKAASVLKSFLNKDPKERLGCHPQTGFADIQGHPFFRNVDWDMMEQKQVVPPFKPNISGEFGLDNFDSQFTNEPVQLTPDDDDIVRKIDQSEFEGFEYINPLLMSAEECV

[3] = target: T1, Protein kinase C iota type (Homo sapiens); settings: at 1 µM
[4] = target: Protein kinase C theta type (Homo sapiens) (UniProt Q04759); settings: at 0.1 µM
[5] = target: Protein kinase C theta type (Homo sapiens) (UniProt Q04759); settings: at 1 µM
[6] = target: Protein kinase C beta type (Homo sapiens) (UniProt P05771); settings: at 0.1 µM
[7] = target: Protein kinase C beta type (Homo sapiens) (UniProt P05771); settings: at 1 µM
[8] = target: T2, Serine/threonine-protein kinase D1 (Homo sapiens) (UniProt Q15139); settings: at 0.1 µM
T2 sequence (whole entry): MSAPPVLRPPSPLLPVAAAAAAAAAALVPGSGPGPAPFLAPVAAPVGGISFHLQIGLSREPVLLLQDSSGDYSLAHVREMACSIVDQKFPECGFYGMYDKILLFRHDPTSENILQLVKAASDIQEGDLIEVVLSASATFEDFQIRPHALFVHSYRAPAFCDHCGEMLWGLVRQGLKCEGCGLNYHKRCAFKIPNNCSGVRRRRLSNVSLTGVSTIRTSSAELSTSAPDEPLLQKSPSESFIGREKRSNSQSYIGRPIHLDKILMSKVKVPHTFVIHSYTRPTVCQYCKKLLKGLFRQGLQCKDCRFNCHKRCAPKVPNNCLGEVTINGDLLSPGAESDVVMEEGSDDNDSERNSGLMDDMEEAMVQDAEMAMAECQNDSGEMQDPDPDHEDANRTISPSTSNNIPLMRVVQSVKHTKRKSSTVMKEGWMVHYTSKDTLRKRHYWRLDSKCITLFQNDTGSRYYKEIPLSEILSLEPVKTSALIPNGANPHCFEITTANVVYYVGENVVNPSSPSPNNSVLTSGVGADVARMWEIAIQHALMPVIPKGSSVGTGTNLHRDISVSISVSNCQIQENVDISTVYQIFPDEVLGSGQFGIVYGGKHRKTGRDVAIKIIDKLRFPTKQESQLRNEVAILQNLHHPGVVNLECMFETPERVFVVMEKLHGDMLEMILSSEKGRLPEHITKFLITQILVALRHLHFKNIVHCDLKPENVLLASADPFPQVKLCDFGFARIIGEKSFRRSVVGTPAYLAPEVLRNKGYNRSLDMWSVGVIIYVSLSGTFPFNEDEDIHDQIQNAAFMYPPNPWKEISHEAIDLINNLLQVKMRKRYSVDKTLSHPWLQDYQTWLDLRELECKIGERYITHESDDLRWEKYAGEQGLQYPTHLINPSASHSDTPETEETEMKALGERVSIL

[9] = target: T2, Serine/threonine-protein kinase D1 (Homo sapiens); settings: at 1 µM
[10] = target: T3, Serine/threonine-protein kinase D2 (Homo sapiens) (UniProt Q9BZL6); settings: at 0.1 µM;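 also: reported percent inhibition values are means, part of the GSK PKIS kinase panel screen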
T3 sequence (whole entry): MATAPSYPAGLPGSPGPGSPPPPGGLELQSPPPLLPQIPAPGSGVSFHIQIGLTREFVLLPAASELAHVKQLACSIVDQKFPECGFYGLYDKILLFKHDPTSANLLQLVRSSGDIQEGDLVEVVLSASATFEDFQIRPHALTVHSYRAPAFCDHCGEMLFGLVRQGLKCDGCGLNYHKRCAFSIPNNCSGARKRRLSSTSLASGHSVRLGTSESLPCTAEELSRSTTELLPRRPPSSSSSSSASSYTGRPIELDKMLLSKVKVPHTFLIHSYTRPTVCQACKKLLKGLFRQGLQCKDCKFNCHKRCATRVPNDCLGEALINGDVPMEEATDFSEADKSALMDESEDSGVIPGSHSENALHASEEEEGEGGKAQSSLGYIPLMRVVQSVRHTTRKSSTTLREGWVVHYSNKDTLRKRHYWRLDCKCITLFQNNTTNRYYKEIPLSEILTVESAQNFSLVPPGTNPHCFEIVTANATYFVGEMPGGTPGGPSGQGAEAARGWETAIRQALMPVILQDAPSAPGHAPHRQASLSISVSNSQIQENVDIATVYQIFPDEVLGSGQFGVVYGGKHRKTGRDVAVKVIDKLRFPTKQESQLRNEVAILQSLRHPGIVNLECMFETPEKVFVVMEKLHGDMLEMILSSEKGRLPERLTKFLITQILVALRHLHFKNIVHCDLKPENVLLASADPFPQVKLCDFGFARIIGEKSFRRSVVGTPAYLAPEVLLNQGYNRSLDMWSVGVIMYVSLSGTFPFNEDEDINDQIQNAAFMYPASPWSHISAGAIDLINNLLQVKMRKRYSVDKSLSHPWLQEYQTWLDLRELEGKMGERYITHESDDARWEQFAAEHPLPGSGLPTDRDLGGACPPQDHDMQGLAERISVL

Chain of Protein kinase C theta type (Homo sapiens) (Q04759 whole entry, looked up): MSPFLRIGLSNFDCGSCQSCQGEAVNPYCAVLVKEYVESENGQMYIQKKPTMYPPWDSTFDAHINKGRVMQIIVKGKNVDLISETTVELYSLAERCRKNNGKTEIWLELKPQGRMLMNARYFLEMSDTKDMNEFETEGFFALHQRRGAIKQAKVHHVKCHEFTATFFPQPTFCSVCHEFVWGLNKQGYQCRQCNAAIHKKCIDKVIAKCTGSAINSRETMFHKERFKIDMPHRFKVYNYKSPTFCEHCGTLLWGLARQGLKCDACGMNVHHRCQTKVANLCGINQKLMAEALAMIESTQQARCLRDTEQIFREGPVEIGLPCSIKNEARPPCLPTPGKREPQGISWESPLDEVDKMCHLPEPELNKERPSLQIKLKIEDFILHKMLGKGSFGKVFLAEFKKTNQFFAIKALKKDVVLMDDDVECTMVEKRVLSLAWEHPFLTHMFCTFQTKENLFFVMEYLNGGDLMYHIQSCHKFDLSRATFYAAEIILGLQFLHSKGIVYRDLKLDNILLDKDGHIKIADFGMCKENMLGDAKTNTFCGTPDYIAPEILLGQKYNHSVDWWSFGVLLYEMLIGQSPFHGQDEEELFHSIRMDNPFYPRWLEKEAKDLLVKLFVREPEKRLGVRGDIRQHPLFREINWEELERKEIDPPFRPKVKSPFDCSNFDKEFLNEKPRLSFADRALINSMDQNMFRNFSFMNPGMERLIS
Chain of Protein kinase C beta type (Homo sapiens) (P05771 2-671 limits assumed): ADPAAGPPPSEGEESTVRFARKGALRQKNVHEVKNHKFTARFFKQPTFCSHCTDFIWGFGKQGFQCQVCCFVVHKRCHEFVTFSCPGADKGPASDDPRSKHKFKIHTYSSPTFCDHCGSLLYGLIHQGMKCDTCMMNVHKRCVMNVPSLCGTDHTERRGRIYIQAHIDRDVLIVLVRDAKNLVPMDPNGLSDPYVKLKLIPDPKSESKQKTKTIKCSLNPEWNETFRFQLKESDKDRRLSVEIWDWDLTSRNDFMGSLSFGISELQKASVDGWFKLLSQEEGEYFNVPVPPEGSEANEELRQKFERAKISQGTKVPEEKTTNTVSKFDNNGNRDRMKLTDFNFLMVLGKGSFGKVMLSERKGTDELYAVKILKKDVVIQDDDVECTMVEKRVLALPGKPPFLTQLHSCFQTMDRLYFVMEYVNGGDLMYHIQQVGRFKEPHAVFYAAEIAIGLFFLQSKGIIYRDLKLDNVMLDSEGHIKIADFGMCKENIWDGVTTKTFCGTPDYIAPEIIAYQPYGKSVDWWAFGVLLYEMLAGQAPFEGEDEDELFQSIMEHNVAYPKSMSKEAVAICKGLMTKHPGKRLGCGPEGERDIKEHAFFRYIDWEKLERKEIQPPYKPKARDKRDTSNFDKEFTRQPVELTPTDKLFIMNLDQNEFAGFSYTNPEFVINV

SMILES	inhibition [1]	inhibition [2]	inhibition [3]	inhibition [4]	inhibition [5]	inhibition [6]	inhibition [7]	inhibition [8]	inhibition [9]	inhibition [10]
CS(=O)(=O)CCNCc1ccc(-c2ccc3ncnc(Nc4ccc(OCc5ccccc5)cc4)c3c2)o1	3.26%	1.61%	1.87%	1.49%	2.01%	0.51%	0.86%	3.17%	4.08%	2.78%
NS(=O)(=O)c1cccc(N/C=C2\C(=O)Nc3ccccc32)c1	3.27%	1.82%	2.43%	2.17%	1.6%	1.9%	3.11%	3.72%	11%	3.88%
CN1CCN(Cc2ccc(-c3cc4ncnc(Nc5ccc(OCc6cccc(F)c6)c(Cl)c5)c4s3)o2)CC1	1.46% and 6.95%	1.42% and 1.16%	1.76% and 1.19%	1.25% and 2.92%	0.89% and 4.95%	0.98% and 1.08%	2.27% and 3.9%	3.21% and 5.57%	6.44% and 7.02%	2.14% and 5.13%
COc1c(C(N)=O)cc(-c2ccc(Cl)cc2)cc1-c1ccc(S(N)(=O)=O)cc1	4.7%	1%	0.99%	2.35%	3.92%	1.11%	3.56%	4.74%	5.66%	3.83%
CCOc1ccc2c(-c3ccnc(Nc4cc(OC)cc(C(F)(F)F)c4)n3)cnn2n1	1.98%	1.79%	-0.03%	0.28%	-0.68%	1.09%	3.36%	0.73%	0.65%	0.66%
CNC(=O)c1ncccc1Nc1nc(Nc2cc3c(cc2OC)CCCN3C(=O)CN(C)C)nc2[nH]ccc12	20.5%	1.89%	2.01%	1.94%	5.49%	1.44%	7.12%	5.48%	24.5%	7.16%
CS(=O)(=O)Nc1ccc(-c2ccc3c(NC(=O)C4CC4)n[nH]c3c2)cc1	4.43%	0.75%	3.13%	1.56%	-0.36%	1.18%	1.78%	2.7%	4.68%	3.14%
COc1cc(N2CCN(C(C)C)CC2)ccc1Nc1nc(Nc2cccc3ncccc23)c2cc[nH]c2n1	0.74%	-0.08%	0.58%	-0.84%	-1.07%	-0.21%	0.45%	-0.17%	3.6%	0.68%
COc1cc2c(cc1Nc1nc(Nc3cccc(F)c3C(N)=O)c3cc[nH]c3n1)N(C(=O)CN1CCN(C(C)C)CC1)CC2	3.85%	-0.63%	-1.02%	2.08%	5.05%	1.31%	2.64%	4.89%	12.4%	4.84%
NS(=O)(=O)c1ccc(N/N=C2\C(=O)Nc3ccc(C(=O)NCc4ccncc4)cc32)cc1	6.61%	-9.87%	1.34%	3.98%	8.38%	1.7%	4.09%	3.88%	24.4%	6.54%
c1ccc(-c2n[nH]cc2-c2ccnc(-c3ccc(OCCn4ccnc4)cc3)c2)nc1	2.35%	0.38%	-0.37%	0.23%	0.98%	0.85%	-0.29%	9.5%	56.5%	14.6%
CS(=O)(=O)CCNCc1ccc(-c2ccc3ncnc(Nc4ccc(OCc5cccc(C(F)(F)F)c5)cc4)c3c2)o1	-0.26%	2.37%	2.7%	2.36%	5.13%	1.56%	3.15%	4.62%	6.2%	5.3%
Cc1ccc(-c2cc3c(NC(=O)C4CC4)ncnc3o2)cc1	2.25%	2.54%	2.8%	2.02%	1.79%	5.24%	0.65%	3.45%	6.06%	4.1%
COC(=O)Nc1nc2cc(Oc3ccc(NC(=O)Nc4ccccc4)cc3)ccc2[nH]1	4.89%	-0.48%	-0.69%	1.38%	2.87%	0.28%	0.72%	2.86%	3.15%	2.3%
CCS(=O)(=O)c1ccc(OC)c(Nc2ncc(-c3cccc(C(C)=O)c3)o2)c1	1.69%	1.79%	-0.79%	2.27%	3.34%	1.16%	1.89%	2.32%	2.22%	2.04%
